The results in this text go back to PubChem BioAssay AID2098 (Broad Institute, 2009).

Hit rate of the full screen: of about 300,000 compounds, about 2,300 (0.77%) were called active. The full list was thinned out, with actives kept by preference. Unmarked numbers belong to inactive results.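 How the source made its calls: active means more than half of replicate wells show activity change below -50%, luminescence cut by over half; inconclusive means some wells, but at most half, below -50%; inactive means no replicate well below -50%.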

This experiment in a line: HSF1 inhibitors in luciferase reporter cells, primary screen, cell-based, NIH3T3, luminescence (AID 2098).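 Further: luciferase reports HSF-1 transcriptional activity via heat shock element; 0% = median of DMSO wells and -100% = zero luminescence signal.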 Particulars: NIH3T3-HGL HSE-luciferase, MG132-induced, luminescence 8 h; hits give low values; screened at 7.5 µM (by protocol). (Reporter assays use an easily measured gene product as a stand-in for the process of interest.)
On to `CC1COc2ccccc2N1C(=O)c1ccc(F)cc1` (stereo not given), for which the activity change, negative = inhibition is -77.4% (active).

As for `O=C(COC(=O)c1cccs1)Nc1ccccc1Cl`, the activity change, negative = inhibition was 4.76%.

Turning to `COc1ccc(/C=N/NC(=O)c2ccc3c(c2)OCCO3)c(OC)c1`, the activity change, negative = inhibition is -61% (active).

For `N#CC1=C(N)Oc2n[nH]c(CSc3ccccc3)c2C12C(=O)Nc1ccccc12` (stereo not given), the activity change, negative = inhibition is -57.8% (active). Under `CCCCC(CC)CNC(=O)CCCCn1c(=O)[nH]c2ccsc2c1=O` (stereo not given) stands 1.08%; under `COc1cccc(CNC(=O)CCCC(=O)Nc2cccc([N+](=O)[O-])c2)c1`, -0.854%. Take `C/C(=N\NC(=O)CC(C)C)c1c(C(F)(F)F)[nH]n(-c2nc3ccccc3s2)c1=O`: the activity change, negative = inhibition is -6.15%. Under `O=C(Cn1c(=O)n(Cc2ccco2)c(=O)c2ccccc21)NCC1CCCO1` (stereo not given) stands 0.503%. In the case of `O=C(NNC(=O)c1ccc(-c2ccccc2)cc1)Nc1ccccc1`, the activity change, negative = inhibition was -2.47%. The value for `COc1cc(OC)cc(-c2nnc(SCC(=O)Nc3ccc(C(=O)O)cc3)s2)c1` was -5.1%; that for `COc1ccc(NC(=O)Cn2c(=O)n(Cc3ccco3)c(=O)c3ccccc32)cc1` was -89% (active); that for `COc1ccc(Br)cc1/C=N/NC(=O)c1cccc(S(=O)(=O)N2CCOCC2)c1` was -2.38%. On to `COc1ccc(NS(=O)(=O)c2ccc(C)c(C(=O)N(C)Cc3ccc(OC)cc3OC)c2)cc1`, for which the activity change, negative = inhibition is -0.123%. Under `COc1ccc(C)cc1S(=O)(=O)Nc1cc2c3c(c1)CCC(=O)N3CCC2` stands -68.5% (active). Under `Cc1cc(C(=O)CCC(=O)NNC(=O)c2ccccc2O)c(C)s1` stands 1.38%; under `O=C(COc1cccc2c1CCNC2=O)NC1CCCCC1`, -0.75%; under `Cc1ccc(CSCC(=O)N(C)CC(=O)Nc2cccc(F)c2)cc1`, -0.103%. Regarding `Cc1ccc(-c2csc(NC(=O)C3=COCCO3)n2)cc1C`, the activity change, negative = inhibition is 14.3%. Consider `CCN(CCCNC(=O)CCn1c(=O)[nH]c2ccsc2c1=O)c1ccccc1`, for which the activity change, negative = inhibition was -61.9% (active). The value for `COc1cc(/C=N/NC(=O)c2cc(C)n(-c3ccc(F)cc3)c2C)cc(OC)c1O` was -15.3%. Take `CCC(=O)N1CCc2cc(Br)c(S(=O)(=O)NCCN3CCCCC3CC)cc21` (stereo not given): the activity change, negative = inhibition is -1.08%. The value for `COc1ccc(-c2cn(-c3ccc(OC)cc3)c(=S)[nH]2)cc1` was 9.62%; that for `COc1ccc(NC(=O)CN(C)C(=O)Cc2coc3cc(C)c(C)cc23)cc1` was 7.31%.

Consider `O=C(NCCCN1CCCC1=O)c1ccc(S(=O)(=O)Nc2ccccc2)cc1`, for which the activity change, negative = inhibition is 4.74%. With `O=C1CN(C(=O)COc2c(Cl)cccc2Cl)c2ccccc2N1`, the activity change, negative = inhibition is -74.4% (active). Under `CCOc1ccc(C(=O)Nc2cc(Cl)ccc2-n2cncn2)cc1OC` stands -3.95%. Under `CC(=O)c1c(C)[nH]c(C(=O)COC(=O)CCOc2ccc(C)cc2)c1C` stands 5.07%. As for `COc1cccc(/C=C/C(=O)OCC(=O)N2CCCc3ccccc32)c1`, the activity change, negative = inhibition was 0.601%. Under `COc1ccccc1OCCCC(=O)Nc1ccc2c(c1)OCCO2` stands 1.02%; under `O=C(Cn1c(N2CCN(C/C=C/c3ccccc3)CC2)nc2ccccc21)c1ccccc1`, -0.086%. Under `COc1ccc(CNC(=O)COC(=O)CCS(=O)(=O)c2ccc(C)cc2)cc1OC` stands -1.13%.

As for `CCCc1c(C(=O)Nc2ccc(F)cc2)cnn1-c1ccccc1`, the activity change, negative = inhibition was 6.52%. As to `CCCCn1c(N)c(N(CCOC)C(=O)c2cccc(OCc3ccccc3)c2)c(=O)[nH]c1=O`, the activity change, negative = inhibition was -6.51%. The value for `Cc1csc(SCC(=O)Nc2sccc2C#N)n1` was 9.14%. The value for `O=S1(=O)CC/C(=N\Nc2ccc(F)cc2)c2ccsc21` was -74.8% (active); that for `O=C(COC(=O)c1ccccc1SCC(=O)N1CCCC1)Nc1ccccc1OC(F)F` was 7.03%; that for `c1ccc(C[C@H]2CNCCN2CCC23CC4CC(CC(C4)C2)C3)cc1` was 0.124%. On to `O=C(Nc1nnc(S(=O)(=O)N2CCCCCC2)s1)c1cccc(Br)c1`, for which the activity change, negative = inhibition was -56% (active). Under `O=C(COC(=O)c1ccc(S(=O)(=O)Nc2ccccc2)cc1)NCC1CCCO1` (stereo not given) stands -11.9%; under `O=C(COC(=O)Cc1ccccc1F)NNC(=O)c1ccc(Cl)cc1`, -1.7%.

`NS(=O)(=O)c1ccc(CNC(=O)c2cccc(Oc3ccccc3)c2)cc1`: the activity change, negative = inhibition is -1.65%.

Turning to `Nc1cccnc1Sc1ccccc1`, the activity change, negative = inhibition was -0.323%. With `COc1ccccc1CNC(=O)CSc1nc(=O)n(Cc2ccncc2)c2c1CCC2`, the activity change, negative = inhibition was -0.526%. The value for `NC(=O)c1ccsc1NC(=O)COC(=O)Cc1n[nH]c(=O)c2ccccc12` was -1.64%; that for `CCC1Nc2ncnc(N3CCN(c4ccccc4)CC3)c2N(Cc2ccc(Cl)cc2)C1=O` (stereo not given) was 11.2%. The value for `COc1cccc(CN(C)CC(=O)NCc2ccccc2Cl)c1OC` was -1.39%; that for `Cc1cc(=O)oc2cc(NC(=O)C(C)Oc3ccccc3)ccc12` (stereo not given) was 1.47%; that for `CCOC(=O)N1CCN(C(=S)Nc2ccc(C)cc2C)CC1` was -68.8% (active). `C=CCOc1ccc(/C=C2\SC(=S)N(CCC(=O)O)C2=O)cc1`: the activity change, negative = inhibition was -55% (active). Turning to `COc1ccc(C2/C=C\CN(S(=O)(=O)c3cccs3)CC(=O)N2Cc2ccc(F)cc2)cc1` (stereo not given), the activity change, negative = inhibition was 3.97%. For the molecule `COc1ccc(-c2nc(-c3ccccc3)no2)c(OC)c1`, the activity change, negative = inhibition is -66.8% (active). On to `CCOC(=O)c1cc(NC(=O)c2cccnc2)ccn1`, for which the activity change, negative = inhibition is -72.9% (active). The value for `Cn1cccc1C(=O)OCC(=O)c1ccc(Br)s1` was -97.9%.

With `Cc1ccc(/C=N/NC(=S)Nc2cccc(S(=O)(=O)N(C)C)c2)o1`, the activity change, negative = inhibition was -4.55%. Under `O=C(O)c1cccc(NC(=O)c2cc(-c3cccc(Cl)c3)nc3ccccc23)c1` stands -10.6%.

As to `CC1(c2nnc(Cc3ccccc3)o2)CC(c2ccccc2F)=NO1` (stereo not given), the activity change, negative = inhibition was -1.4%.

Take `O=C(Cc1ccc(Cl)cc1)NC1CCS(=O)(=O)C1` (stereo not given): the activity change, negative = inhibition is 0.993%. The value for `O=C(CCCCCn1c(=S)[nH]c2cc3c(cc2c1=O)OCO3)N1CCN(c2ccc(F)cc2)CC1` was 0.967%; that for `COc1ccc(/C=N/NC(=O)Nc2ccc3nsnc3c2)c(OC)c1` was 15.1%; that for `O=C(Nc1ccc(F)c(Cl)c1)C1CCN(S(=O)(=O)c2cccnc2)CC1` was -56.8% (active). The value for `COc1ccc(C2=NN(C(=O)CSc3nc(=O)n4ccc(C)cc4n3)C(c3ccc(C)cc3)C2)cc1` (stereo not given) was 11.2%. Under `Cc1ccc(C)c(NC(=S)NCC(c2cccnc2)N2CCOCC2)c1` (stereo not given) stands -6.11%; under `Cc1nn(-c2ccccc2)c(-n2cccc2)c1C(=O)O`, -12.1%.

For `CN(C)S(=O)(=O)c1cccc(NC(=O)Cc2ccsc2)c1`, the activity change, negative = inhibition is 5.64%. `O=C(COC(=O)CCOc1ccccc1)Nc1cc(S(=O)(=O)N2CCCCC2)ccc1Cl`: the activity change, negative = inhibition is 5.19%. The value for `CCn1cc(CN2CCC(C(=O)Nc3cccc(-c4cccc(Cl)c4)c3)CC2)c(C)n1` was -68.5% (active). Take `O=C(CCl)Nc1ccc(Sc2ccc(NC(=O)CCl)cc2)cc1`: the activity change, negative = inhibition is -61.6% (active).

As for `c1ccc(-c2c[nH]c(-c3ccccc3)c2)cc1`, the activity change, negative = inhibition was -83.8%. Under `CCOC(=O)c1cccc(NC(=O)C2CCN(c3ncnc4c3nc3n4CCCCC3)CC2)c1` stands -72.4% (active); under `CC(C)N(C(=O)Cn1c(SCC(=O)N2CCN(c3ccccc3)CC2)nc2ccccc21)C(C)C`, -10.4%. Under `COc1cccc(NC(=O)CC2C(=O)NCCN2C(=S)Nc2ccc(F)cc2)c1` (stereo not given) stands 3.49%; under `Cc1ccc(-n2c(C)cc(C(=O)CN3C(=O)C(=O)N(C4CCCC4)C3=O)c2C)cc1`, -6.89%. Under `Cc1ccc2nc(SCC(=O)N3CC(C)OC(C)C3)nc(=O)n2c1` (stereo not given) stands 3.03%.

In the case of `COc1ccc(Nc2cc(Cl)ccc2C(=O)O)cn1`, the activity change, negative = inhibition was 0.861%. In the case of `Cn1c(-c2sc3cc(C(F)(F)F)cnc3c2-c2ccccc2)n[nH]c1=S`, the activity change, negative = inhibition is -4.57%.

On to `O=[N+]([O-])c1ccc(O)c(/C=N/Nc2ccccc2[N+](=O)[O-])c1`, for which the activity change, negative = inhibition was 2.12%. Under `O=C(NNS(=O)(=O)c1ccc(F)cc1)c1cnccn1` stands 4.99%. On to `CCCN(CCc1ccccc1)C1CCc2c(O)cccc2C1` (stereo not given), for which the activity change, negative = inhibition was 7.71%. For `Cc1ccccc1N1CC(C(=O)Nc2ccc(S(=O)(=O)N3CCCC3)cc2)CC1=O` (stereo not given), the activity change, negative = inhibition was -1.85%. Consider `COC(=O)c1sc(NC(=O)c2ccc(OC)cc2OC)nc1C`, for which the activity change, negative = inhibition was -40.1%.

Consider `C=CCNc1ncnc2ccc(Br)cc12`, for which the activity change, negative = inhibition is -13.4%.

Take `CC(Oc1ccc(F)cc1)C(=O)Nc1cc(S(=O)(=O)N2CCOCC2)ccc1N1CCN(C)CC1` (stereo not given): the activity change, negative = inhibition was -4.5%. `CCCOc1ccc(Cl)cc1Nc1nc(NCCO)nc(N2CCCC2)n1`: the activity change, negative = inhibition was 1.49%.

For `Cc1ccc(C(=O)CN2C(=O)NC3(CCc4ccccc43)C2=O)c(C)c1` (stereo not given), the activity change, negative = inhibition was 6.44%. The value for `CCOc1ccc(C2=CC(c3ccccc3)n3ncnc3N2)cc1` (stereo not given) was -4.36%; that for `CC(Oc1ccc(F)cc1)C(=O)Nc1ccccc1C(=O)NC1CC1` (stereo not given) was 5.48%. The value for `Cn1c(=N)n(CC(O)c2ccccc2)c2ccccc21` (stereo not given) was -64.8% (active). Consider `O=C(Nc1ccnn1C1CCN(Cc2cccc(OCCO)c2)CC1)C1CCCC1`, for which the activity change, negative = inhibition was -3.05%. The value for `Cc1nn(C)c(C)c1NS(=O)(=O)c1ccc(OC(F)(F)F)cc1` was -8.93%; that for `CCOc1cc(NS(=O)(=O)c2ccc(OC)cc2)c(OCC)cc1NC(C)=O` was -13.5%.
